# In PubChem BioAssay AID2599 (Sanford-Burnham Center for Chemical Genomics, 2010):
# The whole screen tested about 330,000 compounds, of which about 5,800 (1.8%) were called active.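 How the source made its calls: active means inhibition above about 50% at the single tested dose (limit read from the data); inactive means the rest.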 Many of the other results were omitted from the sample, so actives are more common in it than they were.
# Molecular target: Sentrin-specific protease 6 (Homo sapiens) (UniProt Q9GZR1)
# Assay: inhibition of human SENP6 catalytic domain – biochemical, luminescence, uHTS, primary screen (AID 2599);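 further: plate controls were DMSO wells with enzyme for no effect and DMSO wells lacking enzyme for full effect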
# Conditions: Recombinant SENP6 catalytic domain, aminoluciferin luminescence; at 10 µM; active compounds read high
# Sequence of Sentrin-specific protease 6 (Homo sapiens) (Q9GZR1 628-1112 limits assumed): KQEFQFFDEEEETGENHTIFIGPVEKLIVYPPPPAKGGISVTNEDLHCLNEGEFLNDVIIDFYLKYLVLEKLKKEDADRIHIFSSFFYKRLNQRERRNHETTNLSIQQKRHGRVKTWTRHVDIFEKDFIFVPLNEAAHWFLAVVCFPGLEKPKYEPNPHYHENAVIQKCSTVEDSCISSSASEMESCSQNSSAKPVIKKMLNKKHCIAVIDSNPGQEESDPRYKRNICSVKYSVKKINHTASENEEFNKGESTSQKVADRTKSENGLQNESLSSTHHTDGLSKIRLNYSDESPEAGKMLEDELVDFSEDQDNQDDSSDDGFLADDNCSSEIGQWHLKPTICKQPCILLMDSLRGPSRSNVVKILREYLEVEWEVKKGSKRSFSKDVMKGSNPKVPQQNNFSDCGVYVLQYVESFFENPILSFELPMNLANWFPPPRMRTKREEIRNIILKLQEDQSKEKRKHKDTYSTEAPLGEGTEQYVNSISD
row,Structure (SMILES),inhibition
1,Cc1cc(C(=O)N2CCC(C(=O)O)CC2)c(C(F)(F)F)o1,-4.3% (inactive)
2,CN1CCN(C(=O)/C(=C\c2cccs2)NC(=O)c2cccs2)CC1,-14.6% (inactive)
3,CCn1c(=O)n(CC)c2cc(N3CCCC3)c(NC(=O)c3ccccc3Br)cc21,7.04% (inactive)
4,O=[N+]([O-])c1ccccc1SNc1ccccn1,-6.35% (inactive)
5,Cc1ccc(NC(=O)CCOc2ccccc2)cc1S(=O)(=O)Nc1ccccc1Cl,1.1% (inactive)
6,CC1CCCC(C)N1C(=O)COC(=O)COc1ccccc1C#N (stereo unspecified),-21.9% (inactive)
7,CC(C)(CNC(=O)c1ccc(Cl)c(S(=O)(=O)N2CCc3ccccc3C2)c1)N1CCOCC1,-0.183% (inactive)
8,COc1ccc(/C=C/c2noc(-c3ccccc3OC(C)=O)n2)cc1,89.4% (active)
9,CSCC[C@H](NC(=O)N1CCn2c1nc1ccccc12)C(=O)NC1CCCCC1,-2.54% (inactive)
10,Cc1oc(-c2ccccc2Cl)[n+]([O-])c1C,-2.99% (inactive)
11,CCOC(=O)N1CCC(NC(=O)c2cnn3ccccc23)CC1,3.17% (inactive)
12,COC(=O)c1ccc(Oc2nc(NC(C)C)nc(SC)n2)cc1,-13.9% (inactive)
13,O=C(COC(=O)c1ccccc1Cl)NC1CCCCCCC1,-12.9% (inactive)
14,COc1ccc(C2=NOC(COC(=O)c3ccc4ccccc4n3)C2)cc1 (stereo unspecified),-7.77% (inactive)
15,COc1cc(NC(=O)CSc2ccc(-c3cccnc3)nn2)cc(OC)c1,4.11% (inactive)
16,O=C(Cc1ccc(S(=O)(=O)N2CCCC2)s1)NC1CCCCCC1,-13.1% (inactive)
17,CN1C/C(=C/c2cccs2)C(=O)/C(=C\c2cccs2)C1,8.32% (inactive)
18,O=C1N/C(=C/c2cccs2)C(=O)N1Cc1ccc(F)cc1,-6.09% (inactive)
19,Cc1cccc(Nc2ccccc2C(=O)NCc2ccco2)c1C,2.61% (inactive)
20,Cc1c(C(=O)NC(C)C2CC3CCC2C3)cccc1[N+](=O)[O-] (stereo unspecified),-22.4% (inactive)
21,Cc1nc2ccccc2c(=O)n1-c1ccc(F)c(NC(=O)c2cccs2)c1,1.23% (inactive)
22,CC(C)(C)NC(=O)Cn1c(SCC(=O)Nc2nccs2)nc2ccccc21,1.04% (inactive)
23,CCCNC(=S)NC1CC2CCCC(C1)N2CC(C)C (stereo unspecified),-7.92% (inactive)
24,O=C(Nc1ccc(N2CCN(C(=O)c3ccccc3)CC2)c(Cl)c1)c1cccnc1,14.4% (inactive)
25,Cc1ccc(O)c(CNc2nc3ccccc3[nH]2)c1,-16.5% (inactive)
26,CCCCSc1nnc(-c2ccc(C)cc2)o1,50.8% (active)

row,Structure (SMILES),inhibition
1,Clc1ccc(COn2c(-c3ccc(Cl)cc3Cl)nc3ncccc32)cc1,3.31% (inactive)
2,O=C(Nc1ccncc1)c1ccc([N+](=O)[O-])cc1Cl,-18.8% (inactive)
3,COc1ccc(C(=O)Nc2cccc(S(C)(=O)=O)c2)cc1,-10.8% (inactive)
4,S=C(Nc1cccc(Br)c1)N1CCn2cccc2C1c1cccnc1 (stereo unspecified),-5.73% (inactive)
5,O=[N+]([O-])c1ccc(N/N=C/c2ccccc2)cc1,0.552% (inactive)
6,O=C(CCc1n[nH]c(=O)[nH]c1=O)N/N=C/c1ccc(Br)o1,-16.6% (inactive)
7,CN(CC(=O)Nc1ccc(Cl)cc1)C(=O)c1ccc(COc2ccccc2)cc1,18.3% (inactive)
8,c1ccc(-c2cc(-c3ccccc3)[nH]n2)cc1,59.9% (active)
9,Cc1cnc(NC(=O)c2ccccn2)s1,88.5% (active)
10,COC(=O)c1ccc(NCC(=O)N2CCCCCC2)cc1,-9.61% (inactive)
11,Cc1ccsc1C(=O)N/N=C/c1ccc([N+](=O)[O-])cc1,82.9% (active)
12,CCCN(CC(=O)Nc1ccccc1OC)C(=O)CCC(=O)c1ccc(F)cc1,-2.28% (inactive)
13,O=C(c1cnn2ccccc12)N1CCc2ccccc21,51% (active)
14,Oc1ccc(CNc2ccccc2O)cc1,17.3% (inactive)
15,Cc1cc(C)c(C#N)c(SCC(=O)N(CC(C)C)C2CCS(=O)(=O)C2)n1 (stereo unspecified),-11.7% (inactive)
16,Cc1ccc2cccc(S(=O)(=O)N3CCN(c4ccccc4F)CC3)c2n1,-3.25% (inactive)
17,O=C(c1ccc(CSc2ccccc2)cc1)N1CCCCCC1,80.6% (active)
18,O=C(Nc1ccc2c(c1)OCCO2)C1CCCC1,15.1% (inactive)
19,Cc1ccc(OC(=O)c2cc3ccccc3o2)cc1,72.6% (active)
20,O=C(COC(=O)CNC(=O)C1CCCCC1)NCc1ccccc1,4.4% (inactive)
21,C=CCNC(=S)NNc1ncnc2sc3c(c12)CC(C)(C)OC3,-6.15% (inactive)
22,CCCN1Cc2cccc(C(=O)NCc3ccccc3)c2C1=O,10.8% (inactive)
23,COc1ccccc1CCNC(=O)CSc1nnc2ccc(-c3cccnc3)nn12,17% (inactive)
24,COc1ccc(CCNC(=O)CS(=O)(=O)Cc2nc(-c3ccc(C)cc3)oc2C)cc1OC,8.83% (inactive)
25,Cc1ccc(S(=O)(=O)N2CCN(c3ncnc4ccccc34)CC2)cc1,-8.22% (inactive)
26,CCCCCCc1cc2cc(-c3nnc(-c4ccccc4)o3)c(=O)oc2cc1O,-12.7% (inactive)

row,Structure (SMILES),inhibition
1,CCOc1ccc(NC(=S)NC(=O)/C=C/c2ccc(OC)cc2)c([N+](=O)[O-])c1,-2.86% (inactive)
2,COc1ccc(N2C(=O)C(O)C2c2ccc(C)cc2)cc1 (stereo unspecified),-8.14% (inactive)
3,CCOC(=O)c1c(/N=C/c2cc(C)ccc2O)sc2c1CCC2,6.68% (inactive)
4,Cc1cccc(-c2noc(CCC(=O)NC3CCCC3)n2)c1,-13.6% (inactive)
5,Cc1cc(C)c(S(=O)(=O)Nc2c(C)n(C)n(-c3ccccc3)c2=O)cc1[N+](=O)[O-],-1.02% (inactive)
6,O=C(NCc1ccco1)C(c1ccncc1)N(C(=O)Cn1nnc2ccccc21)c1ccccc1 (stereo unspecified),-7.82% (inactive)
7,O=C(/C=C/c1ccc2c(c1)OCO2)NCc1ccc(F)cc1,1.24% (inactive)
8,C/C(=N\NC(=O)CNc1cccc2ccccc12)c1ccc(Br)s1,77.3% (active)
9,COc1ccc(CCNC(=O)CCNS(=O)(=O)c2cc(Br)cnc2N)cc1OC,-5.77% (inactive)
10,COc1ccc(C(=O)Nc2ccc(F)cc2F)cc1,76.1% (active)
11,CCS(=O)(=O)c1ccc(C(=O)NC)c(Cl)c1Cl,5.83% (inactive)
12,N/C(=N\OC(=O)c1ccc([N+](=O)[O-])cc1)c1ccccn1,93.3% (active)
13,O=c1[nH]n(-c2ccc([N+](=O)[O-])cc2)c(=O)c2ccccc12,-18.2% (inactive)
14,CCN(CC)S(=O)(=O)c1ccc(N2CCOCC2)c(NC(=O)C2CSC3(C)CCC(=O)N23)c1 (stereo unspecified),4.82% (inactive)
15,CC(C)CC(=O)N/C(N)=N/c1nc2ccccc2s1,29.7% (inactive)
16,C/C(=C\C(=O)c1ccccc1)Nc1cccc(O)c1,57.9% (active)
17,Cc1ccc(NC(=O)CN2CCc3ccccc3C2)cc1,-1.22% (inactive)
18,O=C(COC(=O)c1ccccn1)NNC(=O)c1ccc([N+](=O)[O-])cc1,-1.82% (inactive)
19,Cc1cc(NC(=O)OC(C)C)ccc1-c1ccc(NC(=O)OC(C)C)cc1C,-24.2% (inactive)
20,CCN(CC)C(=O)CSc1ncnc2c1cnn2-c1ccccc1,22.4% (inactive)
21,COc1ccc(C2=Nc3cc(C)ccc3OC2)cc1,81.7% (active)
22,CC1(C)C=C2[C@H]3CC[C@@H]4[C@@]5(C)CCC(=O)C(C)(C)[C@@H]5CC[C@@]4(C)[C@]3(C)CC[C@@]2(C(=O)O)CC1,12.4% (inactive)
23,COc1cc(NC(=O)COC(=O)c2ccc([N+](=O)[O-])s2)cc(OC)c1OC,68.2% (active)
24,COc1ccc(OC)c(/C=C/C(=O)c2ccc3c(c2)OCO3)c1,-8.22% (inactive)
25,CN1CCN(c2ccc(NC(=O)c3ccc4c(c3)OCCO4)cc2Cl)CC1,3.53% (inactive)
26,CC(CO)(CO)NC(=O)c1ccc(=O)[nH]n1,-1.98% (inactive)

row,Structure (SMILES),inhibition
1,COc1ccc(N2CCN(C(=O)/C(C#N)=C/c3ccccc3)CC2)cc1,1.08% (inactive)
2,O=C(Nc1ccccc1)c1ccc2c(c1)OCO2,85.1% (active)
3,Clc1ccc(-c2csc(-c3ccncc3)n2)cc1,-16.8% (inactive)
4,COc1cc(SC)ccc1C(=O)N(Cc1ccccc1)c1ccccc1,-10.9% (inactive)
5,O=C(CC(O)(C(F)(F)F)C(F)(F)F)Nc1ccc(Cl)c(Cl)c1,1.52% (inactive)
6,O=C(O)/C=C/c1ccc(S(=O)(=O)N2CCCCCC2)cc1,16.2% (inactive)
7,COc1ccc(CCNC(=O)C(=O)NCC2OCCN2S(=O)(=O)c2cccs2)cc1OC (stereo unspecified),-6.36% (inactive)
8,Cc1cc(C(=O)Nc2nnc(C3CC3)s2)c(C)s1,76.1% (active)
9,COCc1nnc(NC(=O)c2ccc3c(c2)OCO3)s1,13.6% (inactive)
10,O=C(Nn1cnc2ccccc2c1=O)c1ccccc1,-4.91% (inactive)
11,O=C(c1ccc(OC2CCN(C/C=C/c3ccc(F)cc3)CC2)cc1)N1CCCCC1,0.618% (inactive)
12,C/C(=N\NC(=O)c1ccoc1C)c1ccccc1O,56.4% (active)
13,COc1cc(/C=N/Nc2nn3cnnc3c3ccccc23)cc(OC)c1OC,2.31% (inactive)
14,CC/C(=N\NC(=O)c1ccccc1Cl)c1ccc(Br)s1,3.9% (inactive)
15,CSc1cccc(NC(=S)N(C(C)C)C(C)c2ccccn2)c1 (stereo unspecified),4.01% (inactive)
16,CCc1noc(C)c1C(=O)Nc1nc(-c2ccccc2)cs1,-13.3% (inactive)
17,Cc1ccc2nc(/C(C#N)=C\c3ccc(OC(=O)c4cccs4)cc3)[nH]c2c1,-7.94% (inactive)
18,Cc1cccc(NS(=O)(=O)c2cccc(C(=O)NNC(=O)c3ccccc3O)c2)c1,64.3% (active)
19,O=C(O)c1ccc(/C=C2\SC(=S)N(NC(=O)c3ccc(Br)cc3)C2=O)cc1,-7.64% (inactive)
20,O=C(CCN1CCc2ccccc2C(O)(c2ccccc2)C1)c1ccc2c(c1)OCCO2 (stereo unspecified),-26.4% (inactive)
21,Cc1cc(C)c(NC(=O)CN2CCOCCOCCOCCOCC2)c(C)c1,-4.6% (inactive)
22,Cc1ccc(C(=O)O/N=C(\N)c2ccccn2)cc1Cl,94.1% (active)
23,C=CCNC(=S)N1CCN(CCN=Cc2c(C)[nH]n(-c3ccc([N+](=O)[O-])cc3)c2=O)CC1,1.69% (inactive)
